Experiment [1] can be described thus: NCI Yeast Anticancer Drug Screen. Data for the rad50 strain (AID 155).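 Also: 0% = growth of vehicle-only cultures of the same strain.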 To be noted: S. cerevisiae rad50 strain growth inhibition, active compounds read high. The method, boiled down:
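A DNA repair-deficient yeast mutant serves as the test organism; compound-induced growth inhibition is calculated against vehicle-treated cells.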

A short description of experiment [2]: NCI Yeast Anticancer Drug Screen. Data for the mec2-1 strain (AID 157). As to conditions: S. cerevisiae mec2-1 strain, active compounds read high. In a few lines: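 Growth inhibition is read against vehicle-treated controls after compound exposure of the mec2-1 yeast strain, which is defective in DNA damage repair or cell cycle control.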
Experiment [3] can be described thus: NCI Yeast Anticancer Drug Screen. Data for the sgs1 mgt1 strain (AID 161).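 Also: 0% = growth of cultures given vehicle only.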 To be noted: S. cerevisiae sgs1 mgt1 strain, active compounds read high. In a few lines:
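Percent growth inhibition was derived by comparing compound-exposed mutant yeast with vehicle-exposed cultures. The strain carries alterations in DNA damage repair.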

A short description of experiment [4]: NCI Yeast Anticancer Drug Screen. Data for the cln2 rad14 strain (AID 165).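 Also: 0% = growth equal to vehicle treated cultures.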 As to conditions: S. cerevisiae cln2 rad14 strain, active compounds read high. The method, boiled down:
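Growth inhibition, relative to vehicle-treated controls, is the read-out. The test organism is a yeast strain with defined genetic alterations, cln2 rad14.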

Experiment [5] is described as follows: NCI Yeast Anticancer Drug Screen. Data for the bub3 strain (AID 167). To be noted: S. cerevisiae bub3 mutant strain, active compounds read high. The method, boiled down: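 Inhibition values come from growth of compound-treated mutant yeast normalised to vehicle-treated controls.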
Experiment [6] can be described thus: NCI Yeast Anticancer Drug Screen. Data for the mlh1 rad18 strain (AID 175). As to conditions: S. cerevisiae mlh1 rad18 strain growth inhibition, active compounds read high. In a few lines: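 Cells of a genetically altered yeast strain, deficient in DNA damage repair, were treated with compound. Their growth was then compared with that of vehicle-treated cultures to give inhibition.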

Setting [7] is: at 5.0 µM (retest, dose inferred, filed as 0.5).
Where [8] appears, read: at 50.0 µM (retest, dose inferred, filed as 5.0).

Compounds without any hit were thinned out: in the full panel of roughly 79,000, 15% have a hit. Values without a mark were called inactive. Active and inactive are the calls of the source. Rule as the data show it: active = growth inhibition above about 70%; inactive = the rest.

As for `CCCCCCCCCCCCCCNC(=O)C[N+](C)(C)Cc1ccccc1`, the growth inhibition in experiment [1] (setting [7]) was 99% (active); in experiment [1] (setting [8]), 99% (active); in experiment [1] (at 50.0 µM), 99.5% (active); in experiment [2] (setting [7]), 99% (active); in experiment [2] (setting [8]), 100% (active); in experiment [2] (at 50.0 µM), 99.7% (active). Moreover, the growth inhibition is 99% (active) in experiment [3] (setting [7]); 99% (active) in experiment [3] (setting [8]); 99.3% (active) in experiment [3] (at 50.0 µM); 99% (active) in experiment [4] (setting [7]); 99% (active) in experiment [4] (setting [8]); 99.5% (active) in experiment [4] (at 50.0 µM). Also, the growth inhibition is 99% (active) in experiment [5] (setting [7]); 99% (active) in experiment [5] (setting [8]); 99.4% (active) in experiment [5] (at 50.0 µM); 99% (active) in experiment [6] (setting [7]); 99% (active) in experiment [6] (setting [8]); 99.6% (active) in experiment [6] (at 50.0 µM).
Take `Cn1c2nc(-[n+]3ccc4ccccc4c3)nc-2c([O-])n(C)c1=O`: the growth inhibition in experiment [1] (setting [7]) was 34%; in experiment [1] (setting [8]) it was 95% (active); in experiment [1] (at 50.0 µM), -9.45%; in experiment [2] (setting [7]), 12%; in experiment [2] (setting [8]), 96% (active); in experiment [2] (at 50.0 µM) it was 3.55%. The growth inhibition in experiment [3] (setting [7]) is 15%; in experiment [3] (setting [8]), 96% (active); in experiment [3] (at 50.0 µM), -13.1%; in experiment [4] (setting [7]), 3%; in experiment [4] (setting [8]) it was 84% (active); in experiment [4] (at 50.0 µM), 49%. Further, the growth inhibition was 8% in experiment [5] (setting [7]); 97% (active) in experiment [5] (setting [8]); 0.2% in experiment [5] (at 50.0 µM); 12% in experiment [6] (setting [7]); 98% (active) in experiment [6] (setting [8]); -3.35% in experiment [6] (at 50.0 µM).
Regarding `CCC(CC)COC(=O)c1cccnc1`, the growth inhibition in experiment [1] (setting [7]) was 1%; in experiment [1] (setting [8]), 99% (active); in experiment [1] (at 50.0 µM) it was 97.7% (active); in experiment [2] (setting [7]), -19%; in experiment [2] (setting [8]), 99% (active); in experiment [2] (at 50.0 µM), 99.1% (active). Also, the growth inhibition is 0% in experiment [3] (setting [7]); 99% (active) in experiment [3] (setting [8]); 98.2% (active) in experiment [3] (at 50.0 µM); -4% in experiment [4] (setting [7]); 99% (active) in experiment [4] (setting [8]); 96.9% (active) in experiment [4] (at 50.0 µM). The growth inhibition was -6% in experiment [5] (setting [7]); 98% (active) in experiment [5] (setting [8]); 97.8% (active) in experiment [5] (at 50.0 µM); 0% in experiment [6] (setting [7]); 98% (active) in experiment [6] (setting [8]); 97.5% (active) in experiment [6] (at 50.0 µM).
With `O=C(c1c(F)c(F)c(F)c(F)c1F)n1c(=S)n(C(=O)c2c(F)c(F)c(F)c(F)c2F)c2ccccc21`, the growth inhibition was 11% in experiment [1] (setting [7]); 96% (active) in experiment [1] (setting [8]); 42% in experiment [1] (at 50.0 µM); 19% in experiment [2] (setting [7]); 90% (active) in experiment [2] (setting [8]); 71.4% (active) in experiment [2] (at 50.0 µM). For the same compound, the growth inhibition in experiment [3] (setting [7]) is 14%; in experiment [3] (setting [8]) it was 93% (active); in experiment [3] (at 50.0 µM), 62.3%; in experiment [4] (setting [7]), -2%; in experiment [4] (setting [8]) it was 53%; in experiment [4] (at 50.0 µM) it was 8.45%. In addition, the growth inhibition in experiment [5] (setting [7]) was 2%; in experiment [5] (setting [8]), 91% (active); in experiment [5] (at 50.0 µM), 49.1%; in experiment [6] (setting [7]) it was 29%; in experiment [6] (setting [8]), 95% (active); in experiment [6] (at 50.0 µM) it was 86.1% (active).
Regarding `CCCCCCCCCCCC(=O)NN`, the growth inhibition in experiment [1] (setting [7]) was 14%; in experiment [1] (setting [8]), 82% (active); in experiment [1] (at 50.0 µM), 97.4% (active); in experiment [2] (setting [7]), 12%; in experiment [2] (setting [8]) it was 43%; in experiment [2] (at 50.0 µM), 97.6% (active). Besides, the growth inhibition in experiment [3] (setting [7]) is 6%; in experiment [3] (setting [8]), 68%; in experiment [3] (at 50.0 µM), 98% (active); in experiment [4] (setting [7]), -3%; in experiment [4] (setting [8]), 65%; in experiment [4] (at 50.0 µM) it was 97% (active). In addition, the growth inhibition was 22% in experiment [5] (setting [7]); 52% in experiment [5] (setting [8]); 95.3% (active) in experiment [5] (at 50.0 µM); 8% in experiment [6] (setting [7]); 82% (active) in experiment [6] (setting [8]); 97.8% (active) in experiment [6] (at 50.0 µM).
Regarding `N#CC(C#N)=C1C(Br)=CCc2ccccc21`, the growth inhibition in experiment [1] (setting [7]) is 100% (active); in experiment [1] (setting [8]) it was 99% (active); in experiment [1] (at 50.0 µM) it was 99.2% (active); in experiment [2] (setting [7]), 100% (active); in experiment [2] (setting [8]) it was 100% (active); in experiment [2] (at 50.0 µM) it was 99.3% (active). Also, the growth inhibition was 100% (active) in experiment [3] (setting [7]); 99% (active) in experiment [3] (setting [8]); 99.2% (active) in experiment [3] (at 50.0 µM); 100% (active) in experiment [4] (setting [7]); 99% (active) in experiment [4] (setting [8]); 97.5% (active) in experiment [4] (at 50.0 µM). Further, the growth inhibition is 100% (active) in experiment [5] (setting [7]); 99% (active) in experiment [5] (setting [8]); 99.2% (active) in experiment [5] (at 50.0 µM); 100% (active) in experiment [6] (setting [7]); 99% (active) in experiment [6] (setting [8]); 99.2% (active) in experiment [6] (at 50.0 µM).
For `COc1cc(C2c3cc4c(cc3OC(NNc3ccccc3)C2C)OCO4)cc(OC)c1O` (configuration not stated), the growth inhibition in experiment [1] (setting [7]) is -5%; in experiment [1] (setting [8]), 97% (active); in experiment [1] (at 50.0 µM), 98.2% (active); in experiment [2] (setting [7]), -15%; in experiment [2] (setting [8]), 98% (active); in experiment [2] (at 50.0 µM) it was 98.7% (active). The growth inhibition in experiment [3] (setting [7]) is -13%; in experiment [3] (setting [8]) it was 99% (active); in experiment [3] (at 50.0 µM), 98.4% (active); in experiment [4] (setting [7]) it was -5%; in experiment [4] (setting [8]), 96% (active); in experiment [4] (at 50.0 µM) it was 98.6% (active). In addition, the growth inhibition was -7% in experiment [5] (setting [7]); 97% (active) in experiment [5] (setting [8]); 98.7% (active) in experiment [5] (at 50.0 µM); -11% in experiment [6] (setting [7]); 97% (active) in experiment [6] (setting [8]); 98.3% (active) in experiment [6] (at 50.0 µM).
`O=C(Nc1cccc(Cl)c1)c1ccc([N+](=O)[O-])cc1`: the growth inhibition in experiment [1] (setting [7]) is 10%; in experiment [1] (setting [8]), 8%; in experiment [1] (at 50.0 µM), -8.65%; in experiment [2] (setting [7]), -11%; in experiment [2] (setting [8]) it was -6%; in experiment [2] (at 50.0 µM), -10.8%. The growth inhibition in experiment [3] (setting [7]) is 6%; in experiment [3] (setting [8]), 4%; in experiment [3] (at 50.0 µM), -12.7%; in experiment [4] (setting [7]), 4%; in experiment [4] (setting [8]) it was 17%; in experiment [4] (at 50.0 µM) it was -27.4%. Besides, the growth inhibition in experiment [5] (setting [7]) was 23%; in experiment [5] (setting [8]) it was 32%; in experiment [5] (at 50.0 µM), -6.8%; in experiment [6] (setting [7]), 17%; in experiment [6] (setting [8]), 26%; in experiment [6] (at 50.0 µM) it was -0.9%.
`NC(=S)NNCCC(=O)Nc1ccccc1C(F)(F)F`: the growth inhibition in experiment [1] (setting [7]) is 2%; in experiment [1] (setting [8]), 3%; in experiment [1] (at 50.0 µM), -9.75%; in experiment [2] (setting [7]) it was -2%; in experiment [2] (setting [8]), 2%; in experiment [2] (at 50.0 µM) it was 12.2%. Moreover, the growth inhibition in experiment [3] (setting [7]) was 3%; in experiment [3] (setting [8]) it was 4%; in experiment [3] (at 50.0 µM), -1.9%; in experiment [4] (setting [7]), -3%; in experiment [4] (setting [8]) it was 7%; in experiment [4] (at 50.0 µM), 6.15%. Further, the growth inhibition is 0% in experiment [5] (setting [7]); 1% in experiment [5] (setting [8]); 65.8% in experiment [5] (at 50.0 µM); -2% in experiment [6] (setting [7]); 7% in experiment [6] (setting [8]); 2.75% in experiment [6] (at 50.0 µM).

(Values after PubChem BioAssay (NCI).)
